In PubChem BioAssay AID1851 (National Center for Advancing Translational Sciences (NCATS), 2009):
Where “and” joins values, the source holds several entries; their conditions need not be identical. Equal values may be shown once. The campaign covered roughly 16,000 compounds. About 5,700 (36%) were called active. Not shown: some 24% with an inconclusive outcome. The list shows a part of the results. Values without a mark were called inactive. Calls follow the shape of the dose curve; as a rule, active = well fitted curve in the direction sought with a large enough effect; inconclusive = small, poorly fitted or top-dose-only effect, or effect the other way; inactive = no such curve, though single readings can be large or run the other way.
% is scaled to controls: 0 for no effect and ±100 for the full control effect.

These molecules were tested against Cytochrome P450 1A2 (Homo sapiens) (UniProt P05177) (assay: Cytochrome panel assay with activity outcomes). Settings: recombinant CYP, pro-luciferin dealkylation, luminescence, p450-cyp1a2; series mostly up to 57.1 µM; activity, negative = inhibition: at the top concentration.
Chain of Cytochrome P450 1A2 (Homo sapiens) (P05177 whole entry, looked up): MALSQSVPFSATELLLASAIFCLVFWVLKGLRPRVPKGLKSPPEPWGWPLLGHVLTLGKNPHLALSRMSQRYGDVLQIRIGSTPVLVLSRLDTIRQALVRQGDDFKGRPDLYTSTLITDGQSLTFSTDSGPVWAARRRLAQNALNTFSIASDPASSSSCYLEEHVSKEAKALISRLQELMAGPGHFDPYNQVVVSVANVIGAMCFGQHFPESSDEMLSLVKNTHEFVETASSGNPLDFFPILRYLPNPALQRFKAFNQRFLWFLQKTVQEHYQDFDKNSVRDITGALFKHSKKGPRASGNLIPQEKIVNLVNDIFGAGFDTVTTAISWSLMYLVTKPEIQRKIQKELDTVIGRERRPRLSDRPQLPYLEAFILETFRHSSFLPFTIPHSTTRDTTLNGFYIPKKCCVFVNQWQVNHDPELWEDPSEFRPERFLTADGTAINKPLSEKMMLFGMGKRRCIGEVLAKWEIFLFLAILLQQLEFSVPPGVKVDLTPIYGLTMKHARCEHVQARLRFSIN
`Oc1ccc2c3c1O[C@H]1c4[nH]c5ccccc5c4C[C@]4(O)[C@H](C2)N(CC2CC2)CC[C@@]314` was tested, and the “activity, negative = inhibition” value was -1.2%. `c1ccc(CN2CCCC3(CCNCC3)C2)cc1` was tested, and the “activity, negative = inhibition” value was -1.46%. With `NS(=O)(=O)c1cc([C@@]2(O)NC(=O)c3ccccc32)ccc1Cl` the activity, negative = inhibition was -4.19% [at 25.6 µM]. In the case of `Cc1nc2sccc2c(=O)n1-c1ccccc1Cl`, the “activity, negative = inhibition” value was -11.7%. For `CC1CN=C(Nc2cccc3ccccc23)S1` (stereo not given), the AC50 was 2 µM (active). `C[C@]12N[C@@H](Cc3ccccc31)c1ccccc12` was tested, and the AC50 was “inactive”. With `Cc1ccc2cc3cc(C(=O)N4CCC5(CC4)OCCO5)oc3nc2c1` the AC50 was 2.51 µM (active). With `NN=C(N)N` the “activity, negative = inhibition” value was -5.67%. For `CCCCc1nc2ccccc2c(=O)n1-c1ccc(Cl)cc1[N+](=O)[O-]`, the “activity, negative = inhibition” value was -25.1%. `NCCCN1CCN(c2ccccc2)CC1` was tested, and the activity, negative = inhibition was -15.9% [at 11.4 µM]. With `CC[C@@H](CO)NC(=O)[C@H]1C=C2c3cccc4c3c(cn4C)C[C@H]2N(C)C1` the AC50 was 15.8 µM (active). `O=C(Nc1cccc2ccccc12)c1nn(C23CC4CC(CC(C4)C2)C3)cc1Br` was tested, and the “activity, negative = inhibition” value was -12.6%. In the case of `CC1=NN(c2ccc(S(=O)(=O)O)cc2C)C(=[OH+])[C@H]1N=Nc1cc(S(=O)(=O)O)ccc1C(=O)O.O.[Cr]`, the activity, negative = inhibition was -12.7% [at 11.4 µM]. For `c1cc(N2CCCC3(CCNCC3)C2)ccn1`, the “activity, negative = inhibition” value was -4.56%. With `CC1=C2C(=O)[C@@H]3[C@@H](CC=C4C[C@@H](O)CC[C@@]43C)[C@H]2CC[C@@]12O[C@H]1C[C@H](C)CN[C@H]1[C@@H]2C` the “activity, negative = inhibition” value was -16.8% [at 11.4 µM]. For `C/C(=C\c1ccc(N(C)C)cc1)[N+](=O)[O-]`, the AC50 was 1.41 µM (active). Work on `C=C[C@]12CN(C)[C@H]3C1[C@@]1(C(=O)Nc4ccccc41)[C@H]1C[C@H]2[C@H]3CO1` yielded an activity, negative = inhibition of -3.88% [at 25.6 µM]. For `C[C@H](CC(C#N)(c1ccccc1)c1ccccc1)N1CCCCC1`, the “activity, negative = inhibition” value was 7.09% [at 2.29 µM]. For `C[C@H](N)Cc1c[nH]c2ccc(OCc3cccs3)cc12`, the AC50 was 1.58 µM (active) and 126 nM (active). `O=C(O)C(C(=O)O)P(=S)(S)c1ccccc1` (stereo not given) was tested, and the “activity, negative = inhibition” value was -13.3% [at 11.4 µM]. `CC(C)[C@@H](C)/C=C\[C@@H](C)[C@@H]1CC[C@H]2C3=CC=C4C[C@@H](O)CC[C@]4(C)[C@H]3CC[C@]21C` showed an activity, negative = inhibition of -8.17% [at 11.4 µM]. In the case of `CC(C)CNC(=S)NC1CC2CCCC(C1)N2Cc1ccco1` (stereo not given), the “activity, negative = inhibition” value was 4.27%. In the case of `CC(C)C[C@H]1C(=O)N2CCC[C@@H]2[C@]2(O)O[C@](NC(=O)[C@H]3C=C4c5cccc6[nH]c(Br)c(c56)C[C@H]4N(C)C3)(C(C)C)C(=O)N12`, the “activity, negative = inhibition” value was -18%. With `CN1CCc2cc(O)cc3c2[C@H]1Cc1ccc(O)c(O)c1-3` the AC50 was 12.6 µM (active). In the case of `N[C@@H]1C[C@H]1c1ccccc1`, the AC50 was 15.8 µM (active). In the case of `NCCc1c[nH]c2ccc(C(N)=O)cc12`, the AC50 was 6.31 µM (active) and 1.26 µM (active). In the case of `O=C(O)c1ccccc1-c1c2cc(Br)c(=O)cc-2oc2[c]([Hg])c(O)c(Br)cc12`, the AC50 was 15.8 µM (active). `CNC(C)Cc1ccccc1Sc1ccc(O)cc1` (stereo not given) was tested, and the “activity, negative = inhibition” value was -2.13%. In the case of `O=[N+]([O-])c1ccc(N2CCNCC2)cc1NC1CC1`, the AC50 was 0.708 µM (active). For `Cc1ccc(-c2nc3ccccc3c(=O)n2-c2ncccc2C)cc1`, the “activity, negative = inhibition” value was -12.2%. In the case of `Cc1o[nH]c(=O)c1C[C@H](N)C(=O)O`, the “activity, negative = inhibition” value was -5.8%. With `C[C@@H]1CC[C@@H]2N(C1)C[C@H]1[C@@](O)([C@H](O)C[C@]3(O)[C@H]4CC[C@H]5[C@]6(O)O[C@]4(C[C@]13O)[C@@]5(C)CC[C@@H]6O)[C@@]2(C)O` the “activity, negative = inhibition” value was -15.8% [at 11.4 µM]. With `CN1CC[C@@]2(CCCN(C(=O)Oc3ccccc3)C2)C1` the “activity, negative = inhibition” value was -21.9%. In the case of `COC(=O)c1cc2c(cn1)[nH]c1ccccc12`, the AC50 was 0.631 µM (active). `C[C@@]12CC[C@@H]3[C@H](CCC4=CC(=O)CC[C@]43C)[C@@H]1CC[C@@H]2C(=O)COS(=O)(=O)c1ccc(Br)cc1` was tested, and the “activity, negative = inhibition” value was -3.63% [at 11.4 µM]. Molecule `C[C@@]12CC[C@@H]3[C@H](CCC4=CC(=O)CC[C@]43C)[C@@H]1CC[C@@H]2C(=O)Cn1cnc2c(=S)nc[nH]c21` has an activity, negative = inhibition of -15.8% [at 11.4 µM]. With `CCCN(CCC)C(=O)Cc1c(-c2ccc(Cl)cc2)nc2c(Cl)cc(Cl)cn12` the “activity, negative = inhibition” value was -10.1%. In the case of `CC[C@@]1(O)C(=O)OCc2c1cc1n(c2=O)Cc2cc3c(NC(=O)CN)cccc3nc2-1`, the “activity, negative = inhibition” value was -12.3% [at 2.29 µM]. `NC(N)=Nc1ccc2[nH]c3c(c2c1)C[C@]1(O)[C@@H]2Cc4ccc(O)c5c4[C@]1(CCN2CC1CC1)[C@H]3O5` was tested, and the “activity, negative = inhibition” value was 9.9%. Molecule `COc1ccc(C(=O)O[C@H]2CC[C@@]3(C)[C@H]4CC[C@H]5[C@]3(C[C@]3(O)[C@H]6CN7C[C@H](C)CC[C@H]7[C@](C)(O)[C@]6(O)[C@H](O)C[C@]53O)O[C@]24O)cc1OC` has an activity, negative = inhibition of -20.9% [at 2.29 µM]. Molecule `O=C(O)C(O)(c1ccc(-c2ccccc2)cc1)c1ccc(-c2ccccc2)cc1` has an activity, negative = inhibition of -16.4% [at 11.4 µM]. In the case of `C[N+]1(C)CCN(c2ccccc2)CC1`, the “activity, negative = inhibition” value was 9.07%. With `CN1CCCC2(CCN(C(=O)c3ccncc3)CC2)C1` the “activity, negative = inhibition” value was -14%. In the case of `[N-]=[N+]=CC(=O)CC[C@H](N)C(=O)O`, the activity, negative = inhibition was -10.9% [at 11.4 µM]. With `CCN(CC)c1ncnc2c1ncn2[C@@H]1O[C@@H](COP(=O)(O)OP(=O)(O)C(Br)(Br)P(=O)(O)O)[C@H](O)[C@@H]1O` the “activity, negative = inhibition” value was 2.91%. With `COc1ccc(C(=O)c2c(C)n(CCN3CCOCC3)c3cc(I)ccc23)cc1` the AC50 was 15.8 µM (active). For `CN1C(=O)C(=Cc2ccc(N3CCCCCC3)o2)C(=O)N(C)C1=S`, the AC50 was 1.58 µM (active). With `O=C(O)[C@@H]1C[C@H]1[C@@H](NP(=O)(c1ccccc1)c1ccccc1)c1ccccc1` the “activity, negative = inhibition” value was -1.59%. In the case of `CC(C)c1nccn1Cc1ccc(Cl)cc1Cl`, the “activity, negative = inhibition” value was -14.7% [at 11.4 µM]. Molecule `O=C(O)[C@@H](O)[C@@H](O)[C@@H]1[O][Sb][O][C@@H]1CO` has an activity, negative = inhibition of -5.14% [at 2.29 µM]. `CN(C)C(=O)Oc1ccc[n+](C)c1` was tested, and the “activity, negative = inhibition” value was 2.74%. `COc1ccc(C(=O)NC2CC3CCCC(C2)N3CC(C)C)cc1OC` (stereo not given) was tested, and the “activity, negative = inhibition” value was -14%. For `O=C(O)Cc1cnc[nH]1`, the “activity, negative = inhibition” value was 5.78%. For `O=C(Nc1ccc(Cl)cc1)Nc1nccs1`, the AC50 was 0.141 µM (active). `CN1[C@H](CC(=O)c2ccccc2)CCC[C@H]1C[C@H](O)c1ccccc1` was tested, and the AC50 was 15.8 µM (active). For `Clc1ccc(C2=CCC[C@H]3CC[C@@H]2N3)cn1`, the AC50 was 15.8 µM (active). In the case of `COc1cc2c3cc1Oc1c(O)c(OC)cc4c1[C@@H](Cc1ccc(cc1)Oc1cc(ccc1O)C[C@H]3N(C)CC2)N(C)CC4`, the “activity, negative = inhibition” value was -8.21% [at 11.4 µM]. `OC1(c2ccc(Cl)cc2)CCN(Cc2c[nH]c3ccccc23)CC1` was tested, and the AC50 was 31.6 µM (active). In the case of `O=C(NC1CCCCC1)NC1CC2CCC(C1)N2Cc1nnnn1Cc1ccc2c(c1)OCO2` (stereo not given), the “activity, negative = inhibition” value was -28.4%. With `COCCNC(=S)N1C2CCC1CC(NC(=O)NC13CC4CC(CC(C4)C1)C3)C2` (stereo not given) the “activity, negative = inhibition” value was 18.7%. For `O=c1[nH]c(=O)n(CCc2ccc(F)cc2)c(O)c1C=NCCCN1CCOCC1`, the “activity, negative = inhibition” value was -8.06%. `c1cncc(CNCCN2CCNCC2)c1` was tested, and the activity, negative = inhibition was 6.05% [at 11.4 µM]. For `CC[C@]1(C2=NCCN2)Cc2ccccc2O1`, the “activity, negative = inhibition” value was -6.04%. For `NS(=O)(=O)c1ccc(-c2ccc([As](=O)(O)O)cc2)cc1`, the “activity, negative = inhibition” value was -0.225% [at 11.4 µM]. For `NCCCNCCSP(=O)(O)O`, the “activity, negative = inhibition” value was -7.82%. For `Nc1nc(N)c(Cn2ccnc2)c(=O)[nH]1`, the activity, negative = inhibition was -19.7% [at 11.4 µM]. In the case of `COc1ccc2c3c1O[C@@H]1C(=O)CC[C@@]4(O)[C@@H](C2)N(CC2CC2)CC[C@]314`, the “activity, negative = inhibition” value was -8.78%. With `c1ccc(CN2CCC3(CCNCC3)CC2)cc1` the “activity, negative = inhibition” value was -13.6%. Work on `C[n+]1c(/C=C\c2ccc(O)c3ncccc23)[se]c2ccccc21` yielded an activity, negative = inhibition of -22.7% [at 2.29 µM]. `CSC([N-]/N=C/c1cccc(C)n1)=[S]=[Cu].CS[C@H]([S-])[N-]/N=C/c1cccc(C)n1` was tested, and the AC50 was 0.631 µM (active). For `COc1cccc(-n2c(O)c(C=NCCN3CCOCC3)c(=O)[nH]c2=O)c1`, the “activity, negative = inhibition” value was 4.03%. In the case of `COC(=O)N1CCC2(CCCN(C)C2)CC1`, the “activity, negative = inhibition” value was 2.96%. Molecule `C[C@]12CC[C@@H]3[C@H](CCC4=CC(=O)CC[C@]43C)[C@]1(O)CC[C@@]2(O)C(=O)CO` has an activity, negative = inhibition of 4.85% [at 2.29 µM]. For `CCCC[N+]12CCC(CC1)C(C(=O)c1cccs1)C2` (stereo not given), the AC50 was “inactive”. In the case of `Cc1cccc(NC(=S)NC2CC3CCCC(C2)N3Cc2cccs2)c1` (stereo not given), the “activity, negative = inhibition” value was -15.8%. For `O=C(CNS(=O)(=O)c1cccs1)N1CCC2(CC1)OCCO2`, the AC50 was “inactive”. `COCCCN1CCN(c2nnc3n2-c2sc(Br)cc2C(c2ccccc2Cl)=NC3)CC1` was tested, and the “activity, negative = inhibition” value was 0.0974%. In the case of `CCOP(=O)(CN(CC)CCNP(=O)(OCC)OCC)OCC`, the “activity, negative = inhibition” value was 27.4%. With `CC(C)CN1CC2(CCN(C(=O)Oc3ccccc3)CC2)C1` the “activity, negative = inhibition” value was -1.37%. In the case of `CN(C(=O)Cc1ccc(Cl)c(Cl)c1)[C@@H](CN1CCCC1)c1cccc(OCC(=O)O)c1`, the “activity, negative = inhibition” value was 2.92%.
